Test system: PvIESI-1 RRM domain (Plasmodium vivax PVP01_0939900 aa 896-1203, GST fusion)
Assay: RBNS R-value (6-mer enrichment in protein-bound RNA vs input library) (ratio); higher = stronger binding preference; the methods of the paper give 50 / 100 / 500 nM protein instead
Protocol: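 RNA Bind-n-Seq: recombinant GST-tagged IESI-1 RRM domain was incubated at room temperature with a random 40-nt in vitro transcribed RNA library at 250, 500 or 1000 nM protein. Bound RNA was pulled down on glutathione beads and sequenced. R-value is the enrichment of each 6-mer in the bound RNA relative to the input library. Each 6-mer sits inside the random 40-mer context, not as an isolated oligo. Values are replicate 1 only.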

UUGAUC
RBNS R-value (protein concentration: 250 nM): 1.91
RBNS R-value (protein concentration: 500 nM): 2.12
RBNS R-value (protein concentration: 1000 nM): 2.1

GAUUGA
RBNS R-value (protein concentration: 250 nM): 2.27
RBNS R-value (protein concentration: 500 nM): 2.42
RBNS R-value (protein concentration: 1000 nM): 2.29

GAUGAA
RBNS R-value (protein concentration: 250 nM): 2.73
RBNS R-value (protein concentration: 500 nM): 2.89
RBNS R-value (protein concentration: 1000 nM): 2.83

UGAUUG
RBNS R-value (protein concentration: 250 nM): 3.56
RBNS R-value (protein concentration: 500 nM): 3.76
RBNS R-value (protein concentration: 1000 nM): 3.39

UUGAUG
RBNS R-value (protein concentration: 250 nM): 4.85
RBNS R-value (protein concentration: 500 nM): 5.06
RBNS R-value (protein concentration: 1000 nM): 4.68

GAUUGC
RBNS R-value (protein concentration: 250 nM): 2.21
RBNS R-value (protein concentration: 500 nM): 2.33
RBNS R-value (protein concentration: 1000 nM): 2.1

CUGAUU
RBNS R-value (protein concentration: 250 nM): 3.89
RBNS R-value (protein concentration: 500 nM): 4.11
RBNS R-value (protein concentration: 1000 nM): 3.75

UGAUAG
RBNS R-value (protein concentration: 250 nM): 3
RBNS R-value (protein concentration: 500 nM): 3.35
RBNS R-value (protein concentration: 1000 nM): 3.29

GAUUUC
RBNS R-value (protein concentration: 250 nM): 2.32
RBNS R-value (protein concentration: 500 nM): 2.49
RBNS R-value (protein concentration: 1000 nM): 2.38

CGAUGA
RBNS R-value (protein concentration: 250 nM): 2.37
RBNS R-value (protein concentration: 500 nM): 2.7
RBNS R-value (protein concentration: 1000 nM): 2.6

GUGAUU
RBNS R-value (protein concentration: 250 nM): 2.96
RBNS R-value (protein concentration: 500 nM): 3.22
RBNS R-value (protein concentration: 1000 nM): 3.1

CACCCG
RBNS R-value (protein concentration: 250 nM): 1.41
RBNS R-value (protein concentration: 500 nM): 1.76
RBNS R-value (protein concentration: 1000 nM): 1.77

CUGAUG
RBNS R-value (protein concentration: 250 nM): 4.09
RBNS R-value (protein concentration: 500 nM): 4.34
RBNS R-value (protein concentration: 1000 nM): 4.04
